# Experimental data as given in ChEMBL document CHEMBL4513216, “Probing the Open Global Health Chemical Diversity Library for Multistage-Active Starting Points for Next-Generation Antimalarials” (ACS Infect Dis, 2020).
# Out of some 69,000 compounds screened, about 8,600 (12%) showed an effect of 50% or more. The full list was thinned out, with strong results kept by preference.
# System: Plasmodium berghei
# Assay: Screen against P. berghei liver stage (PbLuc), transformed with Luciferase, at 10uM
# Assay type: functional, HepG2
# Conditions: tested at 10 uM
row,Compound,INHIBITION [%]
1,CC(C)OCc1ncn2c1CN(Cc1ccc(F)cc1)CCC2,9.67
2,Cc1ccccc1N1CCCN(C(=O)CCCn2ccnc2C)CC1,75.4
3,CCN(CC1CCOC1)C(=O)c1ccccc1S(C)(=O)=O (stereo not drawn),45.7
4,Cc1cnc(N2C[C@@H]3CCN(CC(=O)N(C)C)C(=O)[C@H]3C2)nc1,-61.9
5,COCCn1ccc(NC(=O)Nc2cccnc2)n1,25.3
6,COc1ccc(Oc2ncccc2NC(=O)N2CCOC(C)C2)cc1 (stereo not drawn),44.3
7,Cc1cc(CC(C)Nc2nc(-c3cccnc3)nc3c2CNC3)[nH]n1 (stereo not drawn),47.4
8,CN1CCO[C@@H]2CN(C(=O)COc3cccc(Cl)c3)C[C@@H]2C1,34.9
9,Cn1cnnc1SCCCNC(=O)Nc1ncccn1,4.66
10,Cc1ncc(C)c(N2CCCC(CO)(Cc3cccc(Cl)c3)C2)n1 (stereo not drawn),86.8
11,CSCC(=O)NC1CC(=O)N(CCc2ccccc2)C1 (stereo not drawn),-17.6
12,C=C(C)COc1cccc(CNC(COC)c2ccnn2C)c1 (stereo not drawn),37.6
13,CCCc1cc(C(=O)NC(C)c2ccccc2)n(C)n1 (stereo not drawn),8.7
14,CN1CCN(CCCN(C)S(=O)(=O)C2CCCCC2)CC1,43.2
15,CN(C)CCCNCCC(c1ccccc1)C1CCOC(C)(C)C1 (stereo not drawn),16.1
16,CC(=O)N1CCCC(Cc2cncc(Br)c2)CC1 (stereo not drawn),54.6
17,COCCN(Cc1ccoc1)S(=O)(=O)c1ccc(F)c(Cl)c1,-31.7
18,CCN1CCN(C(=O)COCc2nc(-c3ccncc3)no2)CC1,-2.92
19,O=C(c1ccncc1)N1CCCC(c2cc(C(F)F)n3ncnc3n2)C1 (stereo not drawn),35.2
20,CN(C)S(=O)(=O)c1ccc(=O)n(CC2CCCCO2)c1 (stereo not drawn),4.52
21,Oc1cc(CN2CCC(O)(Cn3ccnc3)CC2)nc2c(Cl)cccc12,27.6
22,COc1cccc(C(CO)NC(=O)Cc2ccc(F)c(Br)c2)c1 (stereo not drawn),22.6
23,CCC(=O)Nc1ccc2c(c1)C1(CCOCC1)CN2CCOC,55.7
24,CCc1noc(C(C)N2CCN(C)CC2)n1 (stereo not drawn),-5.25
25,Cc1cc(C(=O)N2CC[C@H]3[C@H]2CCN3S(C)(=O)=O)c(C)o1,39.4

row,Compound,INHIBITION [%]
1,Cc1nc(CNC(=O)N2CCN(c3ccc(Cl)cn3)CC2)no1,49.1
2,CC(=O)Nc1ncc(S(=O)(=O)Nc2ccccc2)s1,40.8
3,CC(C)c1cc(C(=O)N2CCOC3(CCNCC3)C2)no1,28.2
4,COC(=O)c1cc(OCC2CCC2)cc(C(=O)N[C@@H]2CCCNC2)c1,58.4
5,Cc1nc(Cn2c(=O)cnc3ccccc32)n(C)n1,17.6
6,COCCN(C)c1cnn(C)c(=O)c1Br,17.5
7,CNc1nc(N2CCN(Cc3ccsc3)C(CCO)C2)nc2c1CCC2 (stereo not drawn),53.8
8,Cc1nc(C(=O)N2CC(C)Sc3ccccc32)cs1 (stereo not drawn),56.8
9,Cc1cnc(CN2CCCC2c2noc(C3CC3)n2)cn1 (stereo not drawn),-4.94
10,COCC(=O)N[C@@H]1CN(Cc2ccc3c(c2)OCCO3)C[C@H]1O,52
11,Cc1occc1C(=O)N1C[C@@H](C(=O)NCc2ccco2)C[C@H]2OCC[C@H]21,32.2
12,CC(C(=O)N(C)C)N1CCc2onc(-c3cccc(F)c3)c2C1 (stereo not drawn),40.9
13,CN(C)C(=O)N1CC2(CCNCC2)c2cc(F)ccc21,-15.5
14,CC(SCCS(C)(=O)=O)c1nc(Cc2ccc(F)cc2)no1 (stereo not drawn),12.4
15,Cc1cc(C)n(CC(C)CNC(=O)[C@@H](C)NC(=O)OC(C)(C)C)n1 (stereo partly drawn),-45.8
16,Cc1ccc(CN2CCC3(CCN(c4cnn(C)c4)C3=O)C2)s1 (stereo not drawn),1.94
17,CCN(CC)C(=O)CN1CCc2c(nc(C3CCNCC3)nc2NC)C1,-3.94
18,Cc1nnnn1-c1cc(NCc2cc(C#N)ccc2F)ccc1F,32.3
19,C[C@H](NC(=O)N1CCC(Cc2ccccc2)CC1)C(=O)O,27.5
20,Cc1cc(C[C@@H]2CCC[C@H]2NCc2ccccc2C)on1,44.1
21,Cc1noc(C)c1-c1cncc(C2CCCN2Cc2ncccc2F)n1 (stereo not drawn),1.5
22,COC1CN(C(=O)C2CC2)CCC(=O)N(C)c2ccccc21 (stereo not drawn),29
23,O=C(c1ccoc1)N1CCC(NCc2ccccc2Cl)CC1,7.81
24,CC(=O)N1CC(=O)N(c2cnn(C)c2)CC12CCN(Cc1ccsc1)C2 (stereo not drawn),23.5
25,N#Cc1ccccc1Cn1cncn1,25.3

row,Compound,INHIBITION [%]
1,O=C1CC[C@H]2[C@H](CCN2c2ccccn2)N1CC1CCOCC1,12.7
2,COCC1c2nnn(C)c2CCN1C(=O)CCc1cccc(OC)c1 (stereo not drawn),52.1
3,CCS(=O)(=O)NC1CCCN(c2ccc(F)cc2C)C1=O (stereo not drawn),5.29
4,COc1ccc(C(C)NCCc2ccc(NC(C)=O)cc2)c(OC)c1 (stereo not drawn),1.56
5,CC(C)(C)c1noc(CCC(=O)N2CCN(Cc3ccco3)CC2)n1,19.9
6,COc1ccc(Oc2ccc(C(F)(F)F)cn2)cc1CN1CCCC1,63.7
7,CN(Cc1cnn(C)c1)C1CCN(c2cccc(-c3cscn3)c2)CC1,45.6
8,Cn1ccc(CN2CCC(Cc3ccccc3)CC2)cc1=O,-0.219
9,COCc1cccc(CNC(=O)CNc2ccccc2C(C)=O)c1,11.4
10,COc1c(C(=O)NCc2cccnc2)nnn1Cc1ccccc1,2.69
11,CC(C)C1SCC(=O)Nc2c1c(O)nn2C1CCCCC1 (stereo not drawn),74.4
12,CCC[C@H]1CN(S(=O)(=O)c2cc(C)ccc2C)C[C@@H]1N,57.2
13,Cc1nc(C)n(CC2CCCN2CCC(=O)N2CCCCC2)n1 (stereo not drawn),-8.11
14,Cc1cc(N2CCC(n3cc(CN4CCC[C@@H]4CO)nn3)CC2)ccn1,68.9
15,CCC(Nc1cccc(OC)c1)C(=O)NCc1nc(C)cc(=O)[nH]1 (stereo not drawn),36.4
16,CS(=O)(=O)N1CCCC12CCCN(S(=O)(=O)c1ccc(F)c(F)c1)C2 (stereo not drawn),-0.371
17,COc1ccc(CN2CCCC2)cc1Oc1cccc(C#N)n1,57.5
18,NCC1CN(c2nc(-c3cccnc3)nc3c2CCNCC3)CCO1 (stereo not drawn),7.43
19,CC(C)(C)CN[C@@H]1CO[C@H](CNC(=O)C2CCCC2)[C@H]1O,51
20,CS(=O)(=O)Nc1ccc2c(c1)NC(=O)CC2c1cnn2cccnc12 (stereo not drawn),-27.5
21,Cn1nc(C2CCCN(Cc3ccc(F)cc3)C2)c2nccnc21 (stereo not drawn),43.6
22,CC(NCc1ccsc1)c1ccc2c(c1)NC(=O)CO2 (stereo not drawn),22.15
23,CN1CCOC(CN(C(=O)CCCn2cccn2)c2nccs2)C1 (stereo not drawn),-14.6
24,CC1COCCN1C(=O)NCCn1ccnc1 (stereo not drawn),-3.94
25,Cc1cc(C)c(S(N)(=O)=O)cc1C(=O)NCCN1CCC(C)CC1,-7.83

row,Compound,INHIBITION [%]
1,COc1ccc(CNCCc2cccc(C(N)=O)c2)cc1C,11.8
2,COc1cnc(C2(O)CCN(C(=O)c3scnc3C)CC2)c(OC)n1,36.7
3,CC(C)NC(=O)N1CCN(S(C)(=O)=O)CC2(CNC(=O)C2)C1 (stereo not drawn),-3.52
4,CCN(CC)CC1CN(Cc2ccc(C)s2)Cc2nccn2C1 (stereo not drawn),-30.6
5,Cc1cc(CN(CCO)Cc2cc(Br)ccc2F)no1,37.8
6,CCn1cnnc1CNC(=O)c1cc(Cl)c(I)cc1OC,-7.31
7,O=C(c1ccccn1)C1CCCN(c2nccc(CCC(F)(F)F)n2)C1 (stereo not drawn),35.1
8,CC(C)c1nc(CN2CCC(c3ccnn3CCO)CC2)no1,38.5
9,OC1CCCN(CCNc2ncc(Cl)cc2F)C1 (stereo not drawn),22.1
10,Cc1cc(NC(=O)NCCc2ccc(S(N)(=O)=O)cc2)n(C)n1,-193
11,O=C([C@H]1COC[C@H]2CN(CC3CCC3)C[C@H]21)N1CCOCC1,24.6
12,O=C(NC1CC1)c1cc2c(s1)CCN2C(=O)C1CC1,51.4
13,Cc1noc(C)c1C(=O)N1C[C@@H]2COC[C@]2(COc2ccccn2)C1,18.5
14,CCc1n[nH]c(C2CN(C(=O)CCc3cscn3)CCO2)n1 (stereo not drawn),7.42
15,Cc1cnn(C2CN(c3ncnc4[nH]ccc34)C2)c1,15
16,O=C(NCC1CC1)C12CC(CN1Cc1nccs1)C2,82.2
17,CCN1CCOC(CNCc2ccccc2OCc2cccnc2)C1 (stereo not drawn),-46.55
18,Cc1nccnc1CCC1COCCN1C(=O)CCc1c(C)noc1C (stereo not drawn),9.05
19,COC[C@@H]1CCC[C@]12CN(Cc1ccco1)CCO2,8.67
20,COc1ccc(C2CCCN2C(=O)NCCCn2ccnc2)cc1 (stereo not drawn),54.45
21,O=c1c(NCc2ccncc2)c(NCC(O)CN2CCOCC2)c1=O (stereo not drawn),50.8
22,CC(C)Oc1ccccc1OCCN1C(=O)CCNC1=O,50.5
23,CC(C)CN1C[C@H]2CCN(c3ncccn3)CC[C@H]2S1(=O)=O,-14.9
